This note sets out measurements from PubChem BioAssay (EPA / NIEHS).

Test [1] has as its system DIO2 (gene 1734). In words: CCTE_GLTED_hDIO2: CCTE's human Deiodinase 2 (DIO2) Inhibition Assay, Great Lakes Toxicology and Ecology Division (GLTED) Lab (AID 2284050; active = hit-call score of the fitted dose curve at least 0.9, where 1 is the maximum). The method in brief: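 Iodide released by human deiodinase 2 over 3 h with test chemical, measured spectrophotometrically via Sandell-Kolthoff cerium/arsenic reaction. Run n=3; inhibition referenced to DMSO.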

In test [2] the target is Caspase-3 (Homo sapiens) (UniProt P42574). The test is described as follows: NVS_ENZ_hCASP3: NovaScreen (NVS) Enzymatic Assay for human Caspase 3 (CASP3) (AID 2283139; active = hit-call score of the fitted dose curve at least 0.9, where 1 is the maximum). An outline of the steps:
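Single-concentration screening at 25 uM in duplicate, with concentration-response follow-up to a 50 uM maximum for chemicals passing the threshold. Caspase-3 (human, E. coli-expressed) activity was read as substrate fluorescence after 1 h, with loss of signal relative to DMSO.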

Test [3] deals with human Phosphodiesterase 5 (PDE5), PDE5A (gene 8654) (UniProt O76074). In words: NVS_ENZ_hPDE5: NovaScreen (NVS) Enzymatic Assay for human Phosphodiesterase 5 (PDE5) (AID 2283194; active = hit-call score of the fitted dose curve at least 0.9, where 1 is the maximum). The method in brief:
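Screening began in duplicate at 25 uM, with actives taken into concentration-response. Enzyme activity of recombinant PDE5 toward its substrate was measured at 1 h by fluorescence mobility-shift detection, relative to DMSO controls.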

Read-out in test [4]: Tumor necrosis factor receptor superfamily member 6 (Homo sapiens) (UniProt P25445)
In words: LTEA_HepaRG_FAS: Life Technologies and Expression Analysis (LTEA) Assay for Fas cell surface death receptor (FAS) using HepaRG (AID 2283447). Particulars: mRNA level, 48 h; actives raise or lower the signal. An outline of the steps: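 Differentiated human HepaRG cells, pre-cultured 48 h, were exposed in duplicate for 48 h to 8-point half-log concentrations (top 100 uM, 0.5% DMSO) in serum-free induction medium; FAS mRNA measured by qRT-PCR, normalized to ACTB/GAPDH/POLR2A, bidirectional fit versus DMSO.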

Read-out in test [5]: Fatty acid synthase (Homo sapiens) (UniProt P49327)
The test is described as follows: LTEA_HepaRG_FASN: Life Technologies and Expression Analysis (LTEA) Assay for Fatty Acid Synthase (FASN) using HepaRG (AID 2283448). The following applies: mRNA level, 48 h; actives raise or lower the signal. The method in brief:
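FASN transcript measured by TaqMan qRT-PCR, normalised to three housekeeping genes, after 48 h chemical exposure of HepaRG cells. Eight-point half-log series from 100 uM in 0.5% DMSO, duplicates; gain or loss fitted against vehicle.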

Read-out in test [6]: Cyclin D2 (CCND2), CCND2 (gene 894)
In words: LTEA_HepaRG_CCND2: Life Technologies and Expression Analysis (LTEA) Assay for Cyclin D2 (CCND2) using HepaRG (AID 2283449).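 Also: CCND2 transcript measured by TaqMan qRT-PCR and normalised to three housekeeping genes.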 Particulars: mRNA level, 48 h; actives raise or lower the signal. An outline of the steps: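 In this HepaRG study, an eight-point concentration series (max 100 uM, 0.5% DMSO) is applied for 48 h. CCND2 mRNA change is derived by qRT-PCR normalised to ACTB, GAPDH and POLR2A.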

Read-out in test [7]: Cyclin Dependent Kinase Inhibitor 1A (CDKN1A), CDKN1A (gene 1026)
In words: LTEA_HepaRG_CDKN1A: Life Technologies and Expression Analysis (LTEA) Assay for Cyclin Dependent Kinase Inhibitor 1A (CDKN1A) using HepaRG (AID 2283450). The following applies: mRNA level, 48 h; actives raise or lower the signal. An outline of the steps:
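Gain or loss of CDKN1A transcript is scored by bidirectional fitting against 0.5% DMSO vehicle. Human HepaRG cultures receive chemicals for 48 h across an 8-point series peaking at 100 uM; expression comes from qRT-PCR.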

Read-out in test [8]: Cyclin D1 (CCND1), CCND1 (gene 595)
In words: LTEA_HepaRG_CCND1: Life Technologies and Expression Analysis (LTEA) Assay for Cyclin D1 (CCND1) using HepaRG (AID 2283451). Particulars: mRNA level, 48 h; actives raise or lower the signal. The method in brief:
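Expression change is measured by qRT-PCR in HepaRG cells after 48 h treatment across eight concentrations topping at 100 uM, with duplicate wells and DMSO (0.5%) serving as baseline for bidirectional fitting.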

Read-out in test [9]: catalase (CAT), CAT (gene 847)
In words: LTEA_HepaRG_CAT: Life Technologies and Expression Analysis (LTEA) Assay for catalase (CAT) using HepaRG (AID 2283452). The following applies: mRNA level, 48 h; actives raise or lower the signal. The method in brief: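 Differentiated HepaRG cells in serum-free induction medium were dosed 48 h in duplicate, eight half-log concentrations from 100 uM in 0.5% DMSO. Transcript measured by TaqMan qRT-PCR, normalised to ACTB/GAPDH/POLR2A, fitted bidirectionally against DMSO.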

Read-out in test [10]: flavin-containing dimethylaniline monooxygenases 3 (FMO3), FMO3 (gene 2328)
In words: LTEA_HepaRG_FMO3: Life Technologies and Expression Analysis (LTEA) Assay for flavin-containing dimethylaniline monooxygenases 3 (FMO3) using HepaRG (AID 2283453). The following applies: mRNA level, 48 h; actives raise or lower the signal. The method in brief: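 FMO3 transcript quantified by TaqMan qRT-PCR against three housekeeping genes after 48 h chemical exposure of HepaRG cells. Eight-point half-log series, top 100 uM, 0.5% DMSO vehicle; phenobarbital 1mM induction control; up- or down-regulation fitted.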

Read-out in test [11]: Cytochrome P450 (CYP1A1), CYP1A1 (gene 1543)
The test is described as follows: LTEA_HepaRG_CYP1A1: Life Technologies and Expression Analysis (LTEA) Assay for Cytochrome P450 (CYP1A1) using HepaRG (AID 2283454). The following applies: mRNA level, 48 h; actives raise or lower the signal. An outline of the steps: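 Using HepaRG cultures with 0.5% DMSO as vehicle, eight-concentration exposures (max 100 uM) lasted 48 h. Transcript levels were measured by TaqMan qRT-PCR and normalized to ACTB, GAPDH and POLR2A.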

Read-out in test [12]: CFLAR gene, CFLAR (gene 8837)
The test is described as follows: LTEA_HepaRG_CFLAR: Life Technologies and Expression Analysis (LTEA) Assay for CFLAR gene using HepaRG (AID 2283455). The following applies: mRNA level, 48 h; actives raise or lower the signal. The method in brief:
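Gain- or loss-of-signal changes in CFLAR transcript were fitted bidirectionally relative to 0.5% DMSO. Cells (HepaRG, duplicate wells) were dosed for 48 h across eight half-log concentrations topping at 100 uM; quantitation by TaqMan qRT-PCR.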

Read-out in test [13]: Forkhead box O1 (FOXO1), FOXO1 (gene 2308)
The test is described as follows: LTEA_HepaRG_FOXO1: Life Technologies and Expression Analysis (LTEA) Assay for Forkhead box O1 (FOXO1) using HepaRG (AID 2283456). Particulars: mRNA level, 48 h; actives raise or lower the signal. The method in brief: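 Using one lot of HepaRG hepatic cells kept in 0.5% DMSO, the team applied test chemicals in duplicate, half-log dilutions from 100 uM, for 48 h. Expression, normalised to ACTB/GAPDH/POLR2A, was compared with vehicle in either direction.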

Read-out in test [14]: growth arrest and DNA damage 45 (GADD45A), GADD45A (gene 1647)
In words: LTEA_HepaRG_GADD45A: Life Technologies and Expression Analysis (LTEA) Assay for growth arrest and DNA damage 45 (GADD45A) using HepaRG (AID 2283458). Particulars: mRNA level, 48 h; actives raise or lower the signal. An outline of the steps: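 GADD45A expression was measured by TaqMan qRT-PCR against three housekeeping genes (ACTB, GAPDH, POLR2A) after 48 h treatment of HepaRG cells. Eight-point half-log series up to 100 uM in 0.5% DMSO, run in duplicate.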

Read-out in test [15]: Forkhead box O3 (FOXO3), FOXO3 (gene 2309)
The test is described as follows: LTEA_HepaRG_FOXO3: Life Technologies and Expression Analysis (LTEA) Assay for Forkhead box O3 (FOXO3) using HepaRG (AID 2283459). The following applies: mRNA level, 48 h; actives raise or lower the signal. The method in brief: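 Gene-expression endpoint: FOXO3 transcript level by qRT-PCR in HepaRG cultures treated 48 h with chemicals up to 100 uM (half-log, 0.5% DMSO vehicle).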

Read-out in test [16]: ABC Transporter (ABCB1), ABCB1 (gene 5243)
The test is described as follows: LTEA_HepaRG_ABCB1: Life Technologies and Expression Analysis (LTEA) Assay for ABC Transporter (ABCB1) using HepaRG (AID 2283460). Particulars: mRNA level, 48 h; actives raise or lower the signal. An outline of the steps: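 Human liver HepaRG line treated 48 h with up to 100 uM compound (eight half-log points, 0.5% DMSO); ABCB1 mRNA change fitted bidirectionally against DMSO controls.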

Read-out in test [17]: growth arrest and DNA damage 45 (GADD45B), GADD45B (gene 4616)
In words: LTEA_HepaRG_GADD45B: Life Technologies and Expression Analysis (LTEA) Assay for growth arrest and DNA damage 45 (GADD45B) using HepaRG (AID 2283461). The following applies: mRNA level, 48 h; actives raise or lower the signal. The method in brief:
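Human HepaRG monolayers receive chemicals for 48 h at eight half-log concentrations, highest 100 uM, in 0.5% DMSO. Expression is measured by TaqMan qRT-PCR and normalized to ACTB, GAPDH and POLR2A.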

Read-out in test [18]: ABC Transporter (ABCC3), ABCC3 (gene 8714)
The test is described as follows: LTEA_HepaRG_ABCC3: Life Technologies and Expression Analysis (LTEA) Assay for ABC Transporter (ABCC3) using HepaRG (AID 2283462). Particulars: mRNA level, 48 h; actives raise or lower the signal. An outline of the steps: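 Transcriptional change of ABCC3 in HepaRG after 48 h treatment, determined by qRT-PCR normalized to endogenous controls. Concentrations spanned eight half-log steps to 100 uM in 0.5% DMSO.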

Read-out in test [19]: ABC Transporter (ABCB11), ABCB11 (gene 8647)
The test is described as follows: LTEA_HepaRG_ABCB11: Life Technologies and Expression Analysis (LTEA) Assay for ABC Transporter (ABCB11) using HepaRG (AID 2283463). Particulars: mRNA level, 48 h; actives raise or lower the signal. An outline of the steps:
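Using HepaRG cultures held in 0.5% DMSO, chemicals were tested at half-log dilutions from 100 uM for 48 h. Induction or suppression of ABCB11 mRNA, normalized to ACTB, GAPDH and POLR2A, was fitted bidirectionally against vehicle.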

Read-out in test [20]: ABC Transporter (ABCC2), ABCC2 (gene 1244)
In words: LTEA_HepaRG_ABCC2: Life Technologies and Expression Analysis (LTEA) Assay for ABC Transporter (ABCC2) using HepaRG (AID 2283464). The following applies: mRNA level, 48 h; actives raise or lower the signal. The method in brief: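 After plating and 48 h culture, HepaRG medium is replaced with serum-free induction medium and chemicals are added (8 concentrations, max 100 uM, 0.5% DMSO) for 48 h. Total RNA then undergoes qRT-PCR for ABCC2 with housekeeping normalization.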

Each structure is given as a SMILES string. Records with an inconclusive call do not appear. Activity calls are given as the source filed them. The calls were made as follows, unless noted: active = hit-call score of the fitted dose curve at least 0.9, where 1 is the maximum; inactive = score below 0.9.

Fatty acid synthase (Homo sapiens), sequence (P49327 whole entry, looked up): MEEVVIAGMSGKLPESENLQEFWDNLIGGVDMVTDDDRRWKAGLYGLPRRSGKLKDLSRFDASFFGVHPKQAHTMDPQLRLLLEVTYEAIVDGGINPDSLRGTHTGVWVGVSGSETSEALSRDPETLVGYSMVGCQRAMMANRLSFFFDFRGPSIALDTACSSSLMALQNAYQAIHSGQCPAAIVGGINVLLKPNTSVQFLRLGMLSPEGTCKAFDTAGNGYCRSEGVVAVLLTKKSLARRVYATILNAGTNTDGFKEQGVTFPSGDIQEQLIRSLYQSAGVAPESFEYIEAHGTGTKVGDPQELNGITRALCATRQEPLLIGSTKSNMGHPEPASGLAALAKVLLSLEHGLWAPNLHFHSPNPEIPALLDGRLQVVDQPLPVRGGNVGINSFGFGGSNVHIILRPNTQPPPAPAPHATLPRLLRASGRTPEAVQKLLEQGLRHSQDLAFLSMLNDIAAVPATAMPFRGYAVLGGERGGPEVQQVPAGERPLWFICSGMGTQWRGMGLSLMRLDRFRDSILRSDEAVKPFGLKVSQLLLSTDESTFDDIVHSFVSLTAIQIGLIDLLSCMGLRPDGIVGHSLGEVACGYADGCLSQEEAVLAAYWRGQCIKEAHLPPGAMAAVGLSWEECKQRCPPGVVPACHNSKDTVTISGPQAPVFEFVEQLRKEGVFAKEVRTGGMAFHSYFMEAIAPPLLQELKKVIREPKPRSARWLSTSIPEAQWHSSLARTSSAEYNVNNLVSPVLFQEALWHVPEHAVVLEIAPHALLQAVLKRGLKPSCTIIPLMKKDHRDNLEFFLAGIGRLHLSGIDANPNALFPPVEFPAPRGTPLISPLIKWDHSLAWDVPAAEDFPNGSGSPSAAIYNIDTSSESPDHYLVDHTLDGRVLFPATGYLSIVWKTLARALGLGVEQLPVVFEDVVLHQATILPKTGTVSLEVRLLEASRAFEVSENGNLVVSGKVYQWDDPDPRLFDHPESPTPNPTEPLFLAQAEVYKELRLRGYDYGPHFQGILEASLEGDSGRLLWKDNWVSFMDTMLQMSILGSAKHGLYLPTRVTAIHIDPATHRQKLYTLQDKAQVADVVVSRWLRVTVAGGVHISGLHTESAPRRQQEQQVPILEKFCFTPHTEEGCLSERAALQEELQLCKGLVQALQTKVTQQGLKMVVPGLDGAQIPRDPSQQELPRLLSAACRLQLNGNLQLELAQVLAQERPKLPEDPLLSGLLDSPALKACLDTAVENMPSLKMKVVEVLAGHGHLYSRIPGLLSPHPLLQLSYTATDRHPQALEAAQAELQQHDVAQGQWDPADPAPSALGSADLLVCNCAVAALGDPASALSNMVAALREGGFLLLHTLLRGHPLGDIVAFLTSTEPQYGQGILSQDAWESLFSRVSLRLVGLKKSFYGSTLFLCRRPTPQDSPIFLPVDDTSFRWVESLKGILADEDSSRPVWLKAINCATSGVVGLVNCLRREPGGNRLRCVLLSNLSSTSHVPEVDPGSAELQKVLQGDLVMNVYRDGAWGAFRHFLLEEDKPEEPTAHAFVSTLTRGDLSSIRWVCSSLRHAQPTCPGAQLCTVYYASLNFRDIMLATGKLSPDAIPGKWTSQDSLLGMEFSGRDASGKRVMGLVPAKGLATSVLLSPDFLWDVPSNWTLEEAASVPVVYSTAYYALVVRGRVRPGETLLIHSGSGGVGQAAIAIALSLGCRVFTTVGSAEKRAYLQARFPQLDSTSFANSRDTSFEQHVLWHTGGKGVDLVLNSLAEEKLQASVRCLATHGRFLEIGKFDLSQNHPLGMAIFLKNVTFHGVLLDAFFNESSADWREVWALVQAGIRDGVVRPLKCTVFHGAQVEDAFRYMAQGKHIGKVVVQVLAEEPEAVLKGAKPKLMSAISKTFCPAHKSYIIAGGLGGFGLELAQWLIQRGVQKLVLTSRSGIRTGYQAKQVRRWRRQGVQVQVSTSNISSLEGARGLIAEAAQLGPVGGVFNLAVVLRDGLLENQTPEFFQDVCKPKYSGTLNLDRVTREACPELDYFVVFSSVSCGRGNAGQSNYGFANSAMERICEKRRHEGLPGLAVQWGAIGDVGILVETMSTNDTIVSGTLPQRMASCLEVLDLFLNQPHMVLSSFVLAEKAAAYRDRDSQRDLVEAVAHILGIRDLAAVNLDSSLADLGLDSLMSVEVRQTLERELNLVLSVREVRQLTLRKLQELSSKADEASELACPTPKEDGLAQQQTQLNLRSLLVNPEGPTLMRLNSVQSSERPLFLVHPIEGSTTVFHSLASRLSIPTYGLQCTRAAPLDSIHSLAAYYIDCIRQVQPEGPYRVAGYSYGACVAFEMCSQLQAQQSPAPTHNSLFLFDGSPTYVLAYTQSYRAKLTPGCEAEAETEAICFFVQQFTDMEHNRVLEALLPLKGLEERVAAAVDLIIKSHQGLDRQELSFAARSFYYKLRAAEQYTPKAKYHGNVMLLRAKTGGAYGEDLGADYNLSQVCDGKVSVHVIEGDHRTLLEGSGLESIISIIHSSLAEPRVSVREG
Caspase-3 (Homo sapiens), sequence (P42574 whole entry, looked up): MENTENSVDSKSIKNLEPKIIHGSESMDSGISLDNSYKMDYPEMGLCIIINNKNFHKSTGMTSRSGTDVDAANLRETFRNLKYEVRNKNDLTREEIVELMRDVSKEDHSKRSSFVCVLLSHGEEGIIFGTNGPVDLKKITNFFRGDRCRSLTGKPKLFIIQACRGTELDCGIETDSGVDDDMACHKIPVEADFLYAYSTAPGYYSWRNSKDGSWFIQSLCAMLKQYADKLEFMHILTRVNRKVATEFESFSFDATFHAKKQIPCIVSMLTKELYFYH

For the compound `Sc1nc2ccccc2s1`, the result in test [1] was inactive.

On to `CCC(C)=NO`, for which the result in test [2], in [3], in test [4], in test [5], in test [6] and in test [7] was inactive. In addition, the outcome in [8], in test [9], in [10], in test [12], in test [13] and in [14] was inactive. The compound was classed as inactive in test [15], in test [16], in test [17], in [18], in [19] and in [20]. Also, the AC50 in test [11] was 49.8 µM (active).
